Results taken from the supplement of paper PMC6555819.

How the values were obtained:
Assay in all cases: PBM binding z-score (relative to random genomic background probes); higher = stronger binding; sequences stand for … in GC…GCGATTGACAGCGTAGAATGAAGG
[1] = test system: PPARg:RXRa DBDmut IVT, anti-RXR (DBD mutation: RXRa K156A/R161A, NR concentration 270 nM, RXRa partner concentration 90 nM)
How it was run: (§1)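 Binding z-scores take random background probes as their reference. They come from custom Agilent 4×180K protein-binding microarrays incubated 1 h with ligand-free nuclear receptor dimers, with antibodies against each partner (one per run) detecting binding. Scanned fluorescence was regression-normalized.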

[2] = test system: PPARg:RXRa IVT, anti-PPARg (NR concentration 270 nM, RXRa partner concentration 90 nM)
How it was run: as §1

[3] = test system: PPARg DBDmut:RXRa IVT, anti-PPARg (DBD mutation: PPARg1 K132A/R137A, NR concentration 270 nM, RXRa partner concentration 90 nM)
How it was run: as §1

[4] = test system: PPARg DBDmut IVT, anti-PPARg (DBD mutation: PPARg1 K132A/R137A, NR concentration 270 nM)
How it was run: as §1

[5] = test system: PPARg homodimer (NR concentration 180 nM)
How it was run: as §1

[6] = test system: PXR:RXRa (NR concentration 270 nM, RXRa partner concentration 90 nM)
How it was run: as §1

[7] = test system: PXR homodimer (NR concentration 270 nM)
How it was run: as §1

[8] = test system: RARa:RXR (NR concentration 270 nM, RXRa partner concentration 90 nM)
How it was run: as §1

[9] = test system: RARa homodimer (NR concentration 270 nM)
How it was run: as §1

[10] = test system: RARb:RXRa (NR concentration 270 nM, RXRa partner concentration 90 nM)
How it was run: as §1

Sequence	PBM binding z-score [1]	PBM binding z-score [2]	PBM binding z-score [3]	PBM binding z-score [4]	PBM binding z-score [5]	PBM binding z-score [6]	PBM binding z-score [7]	PBM binding z-score [8]	PBM binding z-score [9]	PBM binding z-score [10]
CTCGAAAGGTCTTGCTCAGGTGAGTATACCAAAC	0.411	0.795	0.193	-0.313	0.433	0.314	-0.568	0.971	-0.363	1.75
TTACTAAGGTGAAAGGTCGTTGATGCACGCCTTG	4.24	5.63	1.41	1.35	2.47	4.61	0.84	6.79	0.463	3.51
CAGCCTAAGTCAGGGCCAGTATAGGAGGAACGTT	-0.358	-0.577	-1.05	-1.43	-0.193	-0.653	-0.125	-0.178	-0.484	-0.134
GCAGACAGGTGAAACGCAGGTAACTCGGGGTGGC	0.722	0.559	-0.371	-1.17	-0.333	0.0221	-0.587	0.361	-1.06	0.754
TCTAGCAGGCCAGAGGGTCACTCTAGAGGTACGG	0.721	0.95	-0.508	-0.98	0.476	1.24	-0.322	2.07	-0.492	2.27
TCTTGTAGATCAATCGAGGTTAAGAAAGTGCGCT	1.91	1.31	0.666	0.595	0.306	2.74	0.235	1.75	0.262	0.661
CCTACTGGGCCAAGGTCATTGTTCAGTCAAAGCA	3.1	4.53	1.57	-0.159	3.54	3.62	1.49	3.79	-0.126	3.25
CCTAGCAGGCCAGGGTCACTCAGGCATTTCGCTT	-0.00567	0.705	-1.33	-1.04	0.362	2.21	-0.351	2.78	-0.431	2.47
CGTCCAAGGTCAATGCTAGGTCAGTGACAGCATT	3.59	4.07	0.933	0.0917	5.74	4.98	1.04	6.17	2.41	5.26
CTCGAAAGGTCGATTGAGGTGAGTATACGGATAA	0.741	1.76	-0.148	0.11	0.805	4.35	0.0799	3.05	0.109	3.67
CCTACTCGGCCAAGGTCATTGATCAGTCAAAGCA	1.8	1.68	-0.0349	-0.365	2.76	3.75	2.34	3.59	1.82	3.52
GGATCGAGGGCAAAGTTGATAGCATCTGTCGACG	3.8	4.54	0.527	1.19	1.75	1.34	0.172	1.65	-0.00886	2.61
CAAACTCGGTCAAAGGTCAAAGTCGAGCCAACCA	5.71	7.61	1.95	3.41	6.43	6.69	2.5	8.37	3.33	5.43
CCAGACAGGTGAGAAGCTAACTCAGCCTCGATTA	1.24	0.141	-0.708	-1.08	0.381	-0.471	-0.163	-0.265	0.766	0.227
AGAATGAGGTTATTAAGATCAGAGAATTGCGGTC	3.17	2.63	0.323	0.23	0.951	1	0.488	1.2	0.79	1.16
GGAACGTGGGCATTCGAGTTGATAGCATGGCGAT	-0.654	-0.803	-0.387	-0.8	-0.877	-0.129	-0.516	-0.333	-0.773	-0.433
CGAACTAGGTCAGAACAGCACAGTGAAGGATGAT	7.06	7	0.891	0.278	0.531	0.247	-0.0288	0.419	0.0797	2.92
TCACATAGGTAAAGGTGAAAGTCGAACGATATGA	2.47	2.45	0.764	0.579	1.1	1.19	0.504	1.75	1.33	2.05
CCGACTGGGCCAAGGTTACCATAACGCACAGCCA	1.61	1.71	0.193	-0.788	0.313	0.153	-0.166	0.508	-0.101	0.98
ATCTCTAGGTAAAGTTAAGTGAAAGATCGATAGA	2.61	1.99	0.949	2.08	0.251	-0.00139	0.451	0.249	0.961	0.312
GCGACTGGGGCAAAGCAGGATACCATAAGGTTGG	4.62	3.04	-0.478	-1.16	-0.484	-0.583	-0.738	-0.211	-0.407	0.604
CCTACTGGGCCAAACGTCATTGATTCCAATGCTC	6.22	3.97	-0.542	-0.413	0.259	-0.508	-0.633	0.0892	-0.153	0.179
AGAACGAGGGCAATGAGTTTATAGCACGGGTGGC	3.6	2.75	0.304	-0.00705	-0.116	4.31	12.1	0.403	-0.186	2.44
GGAATGAGGGCATTCGAGTTGATAGCATGGCGAT	4.4	3.1	1.13	-0.209	0.811	4.13	1.54	1.44	-0.137	1.72
ACAGACAGGTGAGTGAAGGTAGCTCAGCTGGACG	0.722	0.62	-0.147	-1.08	-0.296	-0.618	-0.525	-0.193	-0.484	0.202
